# HT1080 IDH1KD tx – qHTS for induction of synthetic lethality in tumor cells producing 2HG: qHTS for the HT-1080-IDH1KD cell line; HT-1080 IDH1 knockdown viability, ATP luminescence, 48 h; Potency, µM (titrated, usually from 46.1 µM), without a hit: at the top dose activity, negative = toxicity, hits mostly cytotoxic; 360,000 compounds, 2% hits; AID 686971, 2013;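 further: 0% = DMSO wells and -100% = cell-free medium wells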
#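 Luminescent ATP read-out (CellTiter-Glo, 10 min at room temperature) after 48 h compound exposure at 37 °C gave viability of IDH1-knockdown HT-1080 cells. Activity was normalised to DMSO and cell-free wells, then fitted as concentration-response curves.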
# TGFb SMAD3 inh – qHTS for Inhibitors of TGF-b; HepG2 CAGA-GFP TGF-b/SMAD3 reporter, GFP fluorescence, 18 h; TGF-beta stimulated, 500 pg/mL final; Potency, µM (highest dose often 46.1 µM), without a hit: at the highest dose activity, negative = inhibition, hits mostly inhibitors; 410,000 compounds, 1.2% hits; AID 588855, 2011; further: on the % scale 0 is the no-effect control and ±100 the full control effect; nearly all actives have a fitted effect of over 65% in size
#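 Per well, imaged GFP fluorescence of HEPG2 CAGA-GFP cells gives the signal; cells get compound, then TGF-beta (500 pg/mL final), 18 h at 37 degrees C; %Activity versus -TGF-beta and +DMSO controls.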
# HepG2 tox – qHTS for Inhibitors of TGF-b: Cytotox Counterscreen. HepG2 CAGA-GFP viability, ATP luminescence, 18 h. Potency, µM (series often up to 46.1 µM), for inactives: at the top dose activity change, negative = cytotoxicity, usual class: cytotoxic. 410,000 compounds, 0.76% hits
#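 HepG2 CAGA-GFP cells (1000/well, DMEM with 1% FBS) received compound, then TGF-beta at 500 pg/mL final, and were incubated 18 hours at 37 degrees C. Viability was read by CellTiter-Glo luminescence. Media-only wells were set as complete cell-killing and DMSO as no toxicity.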
# KB-V1 MDR tox – qHTS assay for MDR1-selective chemotherapeutics: Primary screen using the drug-selected MDR subline cells KB-V1 | KB-V1 MDR cells viability, CellTiter-Glo, 72 h | Potency, µM (series often up to 46.1 µM), hits mostly cytotoxic | 400,000 compounds, 3.4% hits; further: on the % scale 0 is the no-effect control and ±100 the full control effect; nearly all actives have a fitted effect of over 60% in size
#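 KB-V1, DMEM (no phenol red) + 10% FBS; cpd pin-transferred, titration series; 72 h, 37 degrees C; CellTiter-Glo, luminescence. Data normalized, curve-fit.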
# HT1080NT lethal – qHTS for induction of synthetic lethality in tumor cells producing 2HG: qHTS for the HT-1080-NT fibrosarcoma cell line; HT-1080-NT fibrosarcoma viability, CellTiter-Glo ATP luminescence, 48 h; Potency, µM (top dose mostly 46.1 µM), for the others: top-dose activity, negative = less viability, usual class: cytotoxic; 360,000 compounds, 1.6% hits;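 further: NT is the 2HG producing partner of a matched IDH1 knockdown line; 0% = DMSO-treated cells and -100% = media-only wells without cells; nearly all actives have a fitted effect of over 55% in size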
#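 A 48-hour cytotoxicity screen used HT-1080-NT cells plated 2 hours before compound delivery. ATP-based CellTiter-Glo luminescence measured viability, normalized to DMSO and no-cell controls.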
# KB-3-1 cytotox – qHTS assay for MDR1-selective chemotherapeutics: Primary screen using the parental adenocarcinoma cell KB-3-1; 400,000 compounds, 1.4% hits; KB-3-1 viability, CellTiter-Glo ATP luminescence, 72 h; Potency, µM (top dose mostly 46.1 µM), actives largely listed as cytotoxic; further: on the % scale 0 is the no-effect control and ±100 the full control effect; nearly all actives have a fitted effect of over 60% in size
#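 Multi-concentration cytotoxicity screen in KB-3-1 cells grown in DMEM lacking phenol red with 10% FBS. After 72 h at 37 °C with compound, ATP-dependent luminescence was recorded.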
# Starred values were filed as active, the others as inactive; i = inactive; ? = inconclusive; . = no result given. This is a sample that favours compounds with a hit; in the whole collection about 6.6% have one here. The call rests on the fitted dose curve; in most records, active means well fitted curve in the direction sought with a large enough effect; inconclusive means small, poorly fitted or top-dose-only effect, or another doubt; inactive means no such curve, though single readings can be large; an effect the other way counts as inactive or inconclusive. Potency means the concentration at half of the fitted maximal effect.
SMILES,HT1080 IDH1KD tx,TGFb SMAD3 inh,HepG2 tox,KB-V1 MDR tox,HT1080NT lethal,KB-3-1 cytotox
COc1ccc(CN2CCN(C(=O)c3ccc(S(=O)(=O)N4CCCCCC4)cc3)CC2)cc1F,-26.3%,?,-17.3%,?,-15.8%,23.1µM*
Cc1snc(SCC(=O)c2ccc(Cl)cc2)c1C#N,6.3%,4.6%,-3.8%,20.6µM*,-0.7%,i
O=C(Cn1c(=O)n(Cc2ccco2)c(=O)c2sc3ccccc3c21)Nc1ccc(F)cc1F,.,-9.9%,2.8%,i,.,i
O=C(CSc1nnc(-c2ccccc2Br)o1)Nc1nncs1,0.8%,-14.0%,15.8µM*,i,-3.1%,i
COc1ccc(S(=O)(=O)c2cn(C)c3cc(N4CCCC4)c(F)cc3c2=O)cc1,.,?,-3.2%,i,.,i
O=C(/C=C/c1ccc(C(F)(F)F)cc1)OC(C(=O)NC1CC1)c1ccccc1 (configuration not stated),.,-3.3%,-1.0%,i,.,i
O=C(CS(=O)(=O)c1cn(Cc2cccc(F)c2)c2ccccc12)N1CCOCC1,-11.5%,0.0%,-1.3%,23.1µM*,-2.2%,i
CN1CCc2c(sc(NC(=O)c3ccc(S(=O)(=O)N4CCCCCC4)cc3)c2C(N)=O)C1,20.6µM*,-1.4%,-20.3%,20.6µM*,23.1µM*,i
CCCS(=O)(=O)c1nc(S(=O)(=O)c2ccc(C)cc2)c(NCc2ccccc2Cl)s1,.,.,-5.0%,.,.,.
O=C(NC1CCCCCC1)c1c(O)nc2sccn2c1=O,?,-3.3%,-35.5%,14.6µM*,-10.0%,?
Cc1cc(C)cc(-n2c3ccc(NC(=O)Cc4cccc5ccccc45)cc3c(=O)n2C)c1,2.06µM*,?,-10.8%,?,?,5.17µM*
COc1ccc(OC)c(C(C)NC(=O)c2ccc(Br)cc2)c1 (configuration not stated),2.6%,-2.2%,-0.1%,16.4µM*,5.1%,i
COc1ccc(OCc2ccc(-c3nc(C#N)c(N4CCC(C)CC4)o3)o2)cc1,.,18.7%,4.2%,i,.,?
Cc1cccc(C)c1NC(=O)Cn1c(=O)n(Cc2ccc(C(=O)NCc3ccco3)cc2)c(=O)c2sccc21,.,?,-67.2%,i,.,?
O=c1c2sccc2n(Cc2cccc(F)c2)c(=O)n1-c1ccc(F)cc1,?,-13.0%,2.3%,8.2µM*,-1.7%,i
C=C(C)COc1ccc(-c2[nH]ncc2Oc2ccccc2OCC)c(O)c1,25.9µM*,?,-89.3%,i,?,?
NC1(C(=O)O)CSSC1,?,?,-14.8%,6.51µM*,?,?
O=C(CCl)N1CCN(C(=O)C2COc3ccccc3O2)CC1 (configuration not stated),23.1µM*,-13.1%,-15.0%,?,?,?
CS(=O)(=O)c1ccc(C(=O)N2CC(=O)Nc3ccccc32)cc1,-0.1%,2.2%,-1.7%,i,11.4%,i
Cn1c(=O)c2c(nc(N3CCOCC3)n2Cc2ccc(Br)cc2)n(C)c1=O,.,-1.4%,-18.8%,?,.,i
